Test results from PMC4552634, “A New Set of Chemical Starting Points with Plasmodium falciparum Transmission-Blocking Potential for Antimalarial Drug Discovery” (PLoS ONE, 2015).
Among all 13,000 compounds or so, about 3,200 (25%) showed an effect of 50% or more. The list shows a part of the results.

test system: P. falciparum stage V gametocytes; parameters: BacTiter-Glo ATP luminescence viability of purified stage V gametocytes in 384-well plates, per cent inhibition versus DMSO; conditions: 48 h, 5 µM; inhibitor

| SMILES | % Inhibition |
| --- | --- |
| CC(=O)c1sc2ccccc2c1O [TCMDC-125829] | 14.25% |
| CN1CCN(Cc2cccc(-c3ccc4c(Nc5ccc(Oc6cccnc6)cc5)ccnc4c3)c2)CC1 [TCMDC-138489] | 97.22% |
| O=C(C=Cc1ccc(Cl)c(Cl)c1)NCCCCCN1CCCC(CCCNC(=O)/C=C/c2ccccc2)C1 (centres unmarked) [TCMDC-139577] | 89.65% |
| CCNC(=O)N1CCN(c2nc(-c3ccccc3)nc(COC)c2Cc2ccc(C)cc2)CC1 [TCMDC-124783] | 37.5% |
| COc1ccc2nccc([C@@H](O)CN3CCC(NC(=O)C(c4cc5ccccc5s4)N4CC(C)OC(C)C4)CC3)c2c1 (some centres unmarked) [TCMDC-140995] | 7.748% |
| CCn1c(-c2nonc2N)nc2c(Cl)ncc(O[C@H](CCN)c3ccccc3F)c21 [TCMDC-133566] | -5.634% |
| CC1CCN(CCNC(=O)c2ccc3c(=O)n(Cc4ccc(Cl)cc4)c(=S)[nH]c3c2)CC1 [TCMDC-125693] | -28.57% |
| COc1ccccc1N1CCN(CCCCN(C(=O)Nc2cccc(Cl)c2)C(=O)Nc2cccc(Cl)c2)CC1 [TCMDC-131986] | -74.5% |
| O=C(Nc1c(F)cccc1F)c1cccc(-c2nn3ccccc3c2-c2ccnc(Nc3cccc(-c4cnco4)c3)n2)c1 [TCMDC-135743] | -41.11% |
| O=C(NCCc1ccccc1F)c1cc(Br)cc(N2CCN(c3ccncc3)CC2)c1 [TCMDC-135147] | -5.133% |
| CCc1ccc(NC(=O)C=NNC(=N)N)cc1 [TCMDC-137521] | -23.47% |
| Cc1noc(C)c1-c1cccc(C(=O)NC2CCN(CCNC(=O)C(c3ccccc3)c3ccccc3)CC2)c1 [TCMDC-133354] | 85.49% |
| CC1(C)N=C(N)N=C(N)N1c1cccc(C(F)(F)F)c1 [TCMDC-124504] | -28.24% |
| Cc1ccc(C2(C)CN(CCCOc3cccc(-c4ccc(C(=O)NC(C)C)cc4)c3)CCO2)cc1 (stereo not drawn) [TCMDC-134386] | 27.16% |
| CCn1c(-c2nc(-c3ccc4c(c3)OCO4)cnc2N)nc2cnccc21 [TCMDC-135178] | 6.285% |
| COc1ccc2nccc(C(=O)NC3CCC(CCN4CCc5cc(C#N)ccc5C4)CC3)c2c1 (centres unmarked) [TCMDC-139240] | 4.839% |
| COc1ccc2nccc([C@@H](O)CN3C4CCC3CC(NCc3ccc5c(n3)NC(=O)CS5)C4)c2n1 (some centres unmarked) [TCMDC-134697] | 50.82% |
| Clc1ccc(-c2ncc(-c3ccncc3)[nH]2)cc1Cl [TCMDC-135775] | -31.04% |
| COc1ccc(N2CCN(CCCCNC(=O)c3ccc(/C=C/c4ccc(Cl)c(Cl)c4)cc3)CC2)c(OC)c1 [TCMDC-138175] | -78.16% |
| O=C(CCc1cnc[nH]1)Nc1ccc(-c2ccc(-c3nc4ccccc4[nH]3)cc2)cc1 [TCMDC-132156] | -24.85% |
| Cc1[nH]c(C)c(-c2cccc(-c3ccc(OC(F)(F)F)cc3)c2)c(=O)c1Br [TCMDC-135303] | 76.13% |
| Cc1nc(-c2cccc(Nc3nccc(NCC(O)c4cccc(C(F)(F)F)c4)n3)c2)cs1 (centres unmarked) [TCMDC-136581] | -55.32% |
| O=C(Cn1c2ccccc2c(=O)c2ccc(Cl)cc21)Nc1ccc(C(F)(F)F)cc1 [TCMDC-125568] | 64.99% |

| SMILES | % Inhibition |
| --- | --- |
| C(=C(c1cccs1)c1cccs1)c1ccc(CNC2CCN(Cc3ccccc3)CC2)cc1 [TCMDC-138647] | 92.91% |
| CCCCCCCCOc1ccc(N2C(N)=NC(N)=NC2(C)C)cc1 [TCMDC-137707] | -8.138% |
| COc1ccc(Nc2nccc(NCCNC(=O)Nc3cc(C)ccc3C)n2)cc1 [TCMDC-133644] | -56.14% |
| COc1ccc(CNC2CCN(C)CC2)cc1-c1ccc(S(=O)(=O)NCc2ccccc2)s1 [TCMDC-132253] | 85.45% |
| CN(CCN)Cc1cccc(-c2ccc(-c3nc4cc(C(F)(F)F)ccc4[nH]3)s2)c1.O=C(O)C(F)(F)F [TCMDC-132820] | 44.42% |
| O=C(Nc1cccc2ccccc12)N1CCc2cc3nccc(N4CCN5CCC[C@H]5C4)c3cc21 [TCMDC-140051] | -22.56% |
| CCOC(=O)c1c(NC(=O)c2ccccc2)sc2c(O)c(CN(CC)CC)ccc12 [TCMDC-124066] | -13.75% |
| COc1ccc(Cl)cc1S(=O)(=O)Nc1cccc(CCN2CCC(N3CCCCC3)CC2)c1 [TCMDC-134076] | 49.77% |
| c1ccc(CCNCc2ccc(-c3ccc(CNCc4ccc5c(c4)OCO5)cc3)nc2)cc1 [TCMDC-141648] | 21% |
| CCC[C@@H]([C@@H](CC(C)C)C(=O)N[C@@H](CCCN=C(N)NS(C)(=O)=O)C(=O)Nc1nccs1)N(O)C=O [TCMDC-138171] | -40.24% |
| Cc1cc(=O)[nH]c(-n2nc(C)cc2NC(=O)C2(c3ccc(Cl)cc3)CCCC2)n1 [TCMDC-124943] | 43.65% |
| Cc1cccc2[nH]c(-c3cccc(-c4ccc(NC(=O)NCc5cccc(F)c5)cc4)c3)nc12 [TCMDC-133289] | 46.25% |
| Cc1ccc(NC(=O)NC2CCN(CCCCCNC(=O)C3CC3c3ccc(Cl)c(Cl)c3)CC2)cc1 (centres unmarked) [TCMDC-136247] | -44.45% |
| O=c1cc(NCCC2CC=CCN2Cc2ccc(Cl)c(Cl)c2)[nH]c2ccccc12 (stereo not drawn) [TCMDC-139445] | 3.776% |
| COC(=O)c1ccc2nc(-c3cc(OC)c(O)c(C(=O)NC4CCN(Cc5ccccc5)CC4)c3)[nH]c2c1 [TCMDC-140427] | 6.107% |
| CCN(CC)CCN(Cc1ccc(-c2ccc(C(F)(F)F)cc2)cc1)C(=O)Cn1c(CCc2cc(F)cc(F)c2)nc(=O)c2ccccc21 [TCMDC-140956] | 70.83% |
| COC(=O)C(Cc1ccccc1)NC(=O)NC1CCN(c2ccnc(Nc3ccc(F)cc3)n2)C1 (centres unmarked) [TCMDC-133597] | 34.56% |
| Cc1cc(=O)c(C2CCC(c3ccc(Cl)cc3)CC2)c(C)[nH]1 (centres unmarked) [TCMDC-138154] | 9.202% |
| COc1cc2cc(C(=O)Nc3ccccc3)c(N)nc2cc1OC [TCMDC-123992] | 12.69% |
| NC(=S)Cc1ccc2c(c1)OCO2 [TCMDC-137863] | -6.254% |
| O=C(c1cccc(-c2noc(C(F)(F)F)n2)c1)N1CCN(C(=O)c2ccc3cc[nH]c3c2)CC1 [TCMDC-132422] | 0.1652% |
| CCCC(C)NC[C@@H](O)[C@H](Cc1ccccc1)NC(=O)c1cc(NCC)cc(N2CCCCS2(=O)=O)c1 (stereo partly drawn) [TCMDC-135226] | 61.06% |
| O=C(Nc1ccc(-c2nc3ccccc3[nH]2)cc1)c1ccc(S(=O)(=O)N2CCc3ccccc32)cc1 [TCMDC-125713] | -13.88% |

| SMILES | % Inhibition |
| --- | --- |
| COc1ccc(C2C(C(=O)Nc3ccc(C)cc3Br)c3ccccc3C(=O)N2C)cc1 (centres unmarked) [TCMDC-123597] | -11.57% |
| COc1cc2c(cc1OC)CC(NCc1ccc(-c3ccc4nc[nH]c4c3)cc1)C2 [TCMDC-133474] | 37.11% |
| COc1ccc(NC(=O)c2ccc(-c3nc(-c4ccccc4)cs3)cc2)cc1N1CCN(C)CC1 [TCMDC-138980] | -14.93% |
| Cc1ccc2nc(C)cc(NN=Cc3ccc(Cl)cc3)c2c1 [TCMDC-123976] | -8.095% |
| O=C(Nc1cccc(N2CCC(NCCCc3ccncc3)CC2)c1)c1cccc(C(F)(F)F)c1 [TCMDC-124659] | 7.336% |
| O=C(Nc1cccc(-c2nn3ccccc3c2-c2ccnc(Nc3cccc(N4CCCC4=O)c3)n2)c1)c1cc(F)ccc1F [TCMDC-135850] | 10.23% |
| CCN(CCN(C)C)Cc1ccc(-c2ccc(NS(=O)(=O)c3cccc(Cl)c3)cc2)cc1 [TCMDC-136601] | 2.097% |
| O=C(Nc1ccccc1)N1CCC(CN2CCOC(c3ccccc3)(c3ccccc3)C2)CC1 [TCMDC-136344] | 40.09% |
| Cc1ccc2c(C3=CCN(CCCCC4(C)C(=O)Nc5ccccc54)CC3)c(C)[nH]c2c1 (centres unmarked) [TCMDC-141006] | -63.83% |
| Cn1cnc2c(Nc3ccncc3)nc(-c3ccc(OC(F)(F)F)cc3)nc21 [TCMDC-141276] | -18.84% |
| Cc1cccc2nc(-c3ccc(-c4cccc(CNCCCNS(C)(=O)=O)c4)s3)[nH]c12.O=C(O)C(F)(F)F [TCMDC-133078] | -8.111% |
| CN(C)CCC1CCN(CCS(=O)(=O)c2cccc(Nc3ncc(-c4cccc(F)c4)cn3)c2)CC1 [TCMDC-134374] | 1.071% |
| O=C(/C=C/c1ccccc1O)NCCCCCN1CCC(c2c[nH]c3ccccc23)CC1 [TCMDC-139697] | 92.48% |
| Cc1cc(Nc2ccncc2)n2nc(C)c(-c3ccc(Cl)cc3)c2n1 [TCMDC-124478] | 102.4% |
| O=C(Nc1ccc(S(=O)(=O)N2CCOCC2)cc1)c1cc(-c2cc(Cl)ccc2O)n[nH]1 [TCMDC-125204] | -22.77% |
| COc1cccc(CCNCCCCCCNCCc2ccc(Cl)cc2)c1 [TCMDC-131284] | 113.2% |
| COc1ccc(O)cc1Cc1cnc2nc(N)nc(N)c2c1C [TCMDC-137498] | -65.52% |
| N#Cc1c(-c2ccccc2)cn2c1[nH]c(=O)c1ccccc12 [TCMDC-124997] | 14.43% |
| CC1CCc2sc(-c3nnc(SC(C)C(=O)NC4CC4)o3)cc2C1 (centres unmarked) [TCMDC-124866] | 6.4% |
| CN1CCN(Cc2nc(-c3ccc4c(Nc5ccc(Oc6ccccc6)cc5)ccnc4c3)cs2)CC1 [TCMDC-138409] | 54.56% |
| O=S(=O)(NCCN1CCCC1)c1cccc(-c2cccc(CNCc3ccccc3)c2)c1 [TCMDC-132226] | 104% |
| CN(C)CCCN1CCN(Cc2ccc(-c3ccc(-c4nc5ccccc5[nH]4)s3)cc2)CC1 [TCMDC-136769] | 73.2% |
